In PubChem BioAssay AID1053205 (Broad Institute, 2014):
Results with a measured potency or affinity are listed apart. Inconclusive results are not listed.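 How the source made its calls: active means compounds lowering the FRET ratio whose fitted half-maximal concentration is at most twice their top tested dose; inconclusive means flat partial drop between 30 and 70 percent, or bad fit; inactive means the rest.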

target: Voltage-dependent L-type calcium channel subunit alpha-1D (Homo sapiens) (UniProt Q01668); test: inhibitors of CaV1.3 ICDI-IQ binding, dose response, cell-based, HEK293, YFP-IQ/CFP-ICDI FRET, cherry-picks (AID 1053205); settings: HEK293 YFP-IQ/CFP-ICDI FRET ratio, 10 min; series mostly up to 35 µM; FRET change, negative = inhibition: at the top concentration;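 further: 0% = median of neutral control wells and -100% = median of positive control wells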
Sequence (Q01668 whole entry, looked up): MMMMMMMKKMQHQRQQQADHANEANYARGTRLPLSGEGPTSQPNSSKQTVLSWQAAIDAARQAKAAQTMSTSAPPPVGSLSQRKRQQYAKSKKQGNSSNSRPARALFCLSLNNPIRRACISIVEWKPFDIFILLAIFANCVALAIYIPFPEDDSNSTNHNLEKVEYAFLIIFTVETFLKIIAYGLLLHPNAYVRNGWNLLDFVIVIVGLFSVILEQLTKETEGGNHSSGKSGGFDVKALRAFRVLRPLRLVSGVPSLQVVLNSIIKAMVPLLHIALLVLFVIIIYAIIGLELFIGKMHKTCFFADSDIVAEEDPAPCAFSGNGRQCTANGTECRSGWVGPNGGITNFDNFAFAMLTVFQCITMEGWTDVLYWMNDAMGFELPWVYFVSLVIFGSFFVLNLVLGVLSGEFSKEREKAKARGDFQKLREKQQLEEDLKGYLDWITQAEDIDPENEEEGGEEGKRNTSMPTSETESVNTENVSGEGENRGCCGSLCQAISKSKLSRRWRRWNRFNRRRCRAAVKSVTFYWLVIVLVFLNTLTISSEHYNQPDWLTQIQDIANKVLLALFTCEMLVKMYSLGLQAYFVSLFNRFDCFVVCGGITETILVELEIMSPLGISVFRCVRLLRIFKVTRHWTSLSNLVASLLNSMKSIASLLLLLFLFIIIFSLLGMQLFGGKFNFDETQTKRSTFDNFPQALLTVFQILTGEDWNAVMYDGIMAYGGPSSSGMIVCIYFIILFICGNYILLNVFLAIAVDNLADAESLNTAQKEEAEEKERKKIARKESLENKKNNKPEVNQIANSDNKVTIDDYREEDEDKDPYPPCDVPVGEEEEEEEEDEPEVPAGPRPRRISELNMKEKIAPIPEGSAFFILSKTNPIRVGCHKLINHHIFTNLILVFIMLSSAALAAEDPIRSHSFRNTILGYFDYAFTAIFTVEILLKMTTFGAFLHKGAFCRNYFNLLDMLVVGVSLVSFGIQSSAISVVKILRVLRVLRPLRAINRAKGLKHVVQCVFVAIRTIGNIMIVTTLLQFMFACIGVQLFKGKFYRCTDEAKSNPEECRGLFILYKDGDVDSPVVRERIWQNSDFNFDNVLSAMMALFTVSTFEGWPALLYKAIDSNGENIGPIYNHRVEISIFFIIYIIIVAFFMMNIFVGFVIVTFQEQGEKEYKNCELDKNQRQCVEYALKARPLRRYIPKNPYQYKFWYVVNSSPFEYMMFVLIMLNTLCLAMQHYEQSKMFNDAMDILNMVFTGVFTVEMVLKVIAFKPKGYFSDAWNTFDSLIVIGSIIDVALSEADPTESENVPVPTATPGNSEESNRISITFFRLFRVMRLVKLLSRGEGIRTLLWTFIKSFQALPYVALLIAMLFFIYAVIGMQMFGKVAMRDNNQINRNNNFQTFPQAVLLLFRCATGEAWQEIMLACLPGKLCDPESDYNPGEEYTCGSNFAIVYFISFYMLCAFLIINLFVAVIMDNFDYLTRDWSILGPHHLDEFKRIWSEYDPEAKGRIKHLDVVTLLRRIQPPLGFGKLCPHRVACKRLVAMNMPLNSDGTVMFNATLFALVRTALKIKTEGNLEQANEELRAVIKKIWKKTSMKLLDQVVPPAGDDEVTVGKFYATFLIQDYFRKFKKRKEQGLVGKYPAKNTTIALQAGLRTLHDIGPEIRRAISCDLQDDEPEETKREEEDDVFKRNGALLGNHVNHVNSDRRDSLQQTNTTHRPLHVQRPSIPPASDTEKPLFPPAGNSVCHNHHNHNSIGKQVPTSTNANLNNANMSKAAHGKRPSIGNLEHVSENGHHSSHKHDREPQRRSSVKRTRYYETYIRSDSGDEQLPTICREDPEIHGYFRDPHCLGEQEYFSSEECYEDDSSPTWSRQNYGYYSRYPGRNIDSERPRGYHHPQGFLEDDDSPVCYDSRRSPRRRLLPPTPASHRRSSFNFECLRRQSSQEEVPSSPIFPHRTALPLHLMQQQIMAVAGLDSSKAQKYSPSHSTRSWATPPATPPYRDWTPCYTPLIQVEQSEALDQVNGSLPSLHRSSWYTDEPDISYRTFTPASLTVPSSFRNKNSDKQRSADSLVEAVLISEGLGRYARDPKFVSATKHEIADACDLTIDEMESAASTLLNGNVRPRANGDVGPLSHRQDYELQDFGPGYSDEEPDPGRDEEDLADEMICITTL

FRET change, negative = inhibition, inactive:
CCOC(=O)c1c2ccc(OCC(=O)NN)cc2n2ccccc12 379%
CSc1ccc(Cn2c(C)c(C(=O)NCc3cccc(Cl)c3)sc2=O)cc1 -8.54%
COc1c(Cl)cc(-c2noc(C)c2C(=O)NCc2ccc3c(c2)OCO3)cc1Cl 17.9%
O=c1oc2c(CN3CCN(CCO)CC3)c(O)ccc2cc1-c1ccccn1 470%
c1ccc2cc3c(NCCN4CCOCC4)ccnc3cc2c1 241%
Cc1ccc2nc3c(cc(C(=O)NCc4ccccc4)c(=N)n3CCCn3ccnc3)c(=O)n2c1 404%
COc1ccccc1OCc1ccc(C(=O)N(C)c2ccccc2)o1 4.94% [at 16 µM]
CN(C)CCOCCOc1ccc(Cl)c2ccccc12 8.55%
Cc1nc(CCNC(=O)Cc2ccc(Cl)cc2)cs1 -11.5%
CCc1nnc(NC(=O)c2ccc(-c3ccccc3F)o2)s1 7.19%
COc1ccccc1C(=O)c1cc2ccc(O)cc2oc1=O 76.2%
O=C(c1cccc(Cl)c1)N1CCC(=O)N(C(COCc2ccccc2)Cc2ccccc2)CC1 (stereo unspecified) 5.96%
Cc1c(C=O)c2ccccn2c1C(=O)c1cccs1 28.8%
Cc1ccc(S(=O)(=O)Nc2ccc(Nc3ccccc3)cc2)cc1 14.1%
Cc1oc(/N=C/c2ccc(F)cc2)c(C#N)c1C 8.86%
COc1ccc(C2c3ccc(O)cc3Oc3ncn4nc(-c5ccccn5)nc4c32)cc1 (stereo unspecified) -40%
COc1cc(/C=C(\C#N)C(=O)NC(C)C)cc(Cl)c1O -16.2%
CC(=O)Nc1cccc(-c2ccnc3c2CC(C(=O)NCc2cccc(Cl)c2)O3)c1 (stereo unspecified) 10.8%
CSc1ccc(Cl)c(C(=O)N2CCOc3ccccc32)c1 13.8%
Cc1noc(C)c1-c1ccc(C(=O)NCCc2ccccc2)c2occc12 16.9%
S=c1[nH]c2ccc(Cc3ccc4[nH]c(=S)[nH]c4c3)cc2[nH]1 16.8%
CC(=O)NNc1cc(N2CCOCC2)nc(N2CCOCC2)n1 10.7%
COC(=O)C1=CN(C)C=C(C(=O)OC)C1c1ccccc1Cl 276%
NC(=O)c1c(NC(=O)Cc2ccccc2)sc2c1CCN(Cc1ccccc1)C2 204%
N#CC(C#N)=C1C=CC=CN1/C(=C\c1ccccc1)C(=O)c1cccs1 57.3%
COc1ccc(Cn2nnnc2C(CC(C)C)N2CCC(C(N)=O)CC2)cc1 (stereo unspecified) -0.453%
CN1c2ccc(Cl)cc2C(=O)NC1C1CC=CCC1 (stereo unspecified) 17%
O=C(c1ccccc1)N1CCN(c2ccc(NCc3ccc4c(c3)OCO4)cc2)CC1 10.7%
CC(C)(C)[C@H]1CCC(=O)N([C@H](CSc2ccccc2)Cc2ccccc2)CC1 -35.3%
CCCn1c(=N)c(S(=O)(=O)c2ccccc2)cc2c(=O)n3ccccc3nc21 457%
O=C(NNc1c2ccccc2nc2ccccc12)c1ccc(O)cc1 17.3%
CC/C(C)=N\Nc1nc(-c2cc3cc(OC)ccc3oc2=O)cs1 34.6%
CC(=O)c1cc2c(ccc3ccccc32)oc1=O 84.2%
COc1cc(C2C3=C(CC(C)(C)CC3=O)N(C)C3=C2C(=O)CC(C)(C)C3)cc(Br)c1O -4.72%
O=[N+]([O-])c1cccc(Nc2c3ccccc3nc3ccccc23)c1 -12.1%
O=C(NS(=O)(=O)c1ccc(Cl)s1)c1ccccc1 74.7%
